Data published in PubChem BioAssay.
The source made the active and inactive calls.

Tests used:
[1] = small molecules captured by biotinylated probe aFSTL3 – biochemical, small-molecule microarray, fluorescence 635/667, stem cell growth factor project, primary screen (AID 1064); details: higher = more signal;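 further: measures binding of the biotinylated anti-FSTL3 antibody to printed compounds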
[2] = binders from COS7 lysate, DM2A8 probe, primary screen, torsin A project, cell lysate, small-molecule microarray, fluorescence 635/667 (AID 1065); details: higher = more signal, COS7 lysate expressing mutant human TOR1A
[3] = small molecules captured by biotinylated probe aFGF2 – biochemical, small-molecule microarray, fluorescence 635/667, stem cell growth factor project, primary screen (AID 1067); details: higher = more signal;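 further: measures binding of biotinylated aFGF2 protein to printed compounds on slides; z-score merges feature fluorescence and signal-to-noise across triplicate slides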
[4] = small molecules captured by biotinylated probe aFGF10 – biochemical, small-molecule microarray, fluorescence 635/667, stem cell growth factor project, primary screen (AID 1071); details: higher = more signal;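 further: score merges 667 nm spot intensity and signal to noise from triplicate slides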
[5] = molecular target: Neurogenic locus notch homolog protein 2 (Homo sapiens) (UniProt Q04721); assay: small molecules binding Notch2 protein – biochemical, small-molecule microarray, 635 nm fluorescence, stem cell growth factors, primary screen (AID 1073); details: higher = more signal
[6] = molecular target: Pro-neuregulin-1, membrane-bound isoform (Homo sapiens) (UniProt Q02297); assay: small molecules binding neuregulin-1 protein – biochemical, small-molecule microarray, fluorescence 635/667, psychiatric disease protein project, primary screen (AID 1075); details: NRG1 binding, 635 nm fluorescence, higher = more signal;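 further: score combines 667 nm spot fluorescence with signal to noise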
[7] = system: Neuregulin-1 EGF-like domain; assay: small molecules binding NRG1 EGF domain – biochemical, small-molecule microarray, 635 nm fluorescence, primary screen (AID 1081); details: higher = more signal;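 further: binding of the protein to compounds printed on small-molecule microarray slides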
[8] = FRG1 expression reporter modulators in myotubes – cell-based, C2C12 myotubes, firefly/Renilla luciferase, luminescence, FRG1 inhibition for FSHD, primary screen (AID 1084); details: FRG1 promoter luciferase, higher = more signal, called active from +8 up or from −8 down
[9] = small molecules captured by biotinylated probe aFST – biochemical, small-molecule microarray, fluorescence 635/667, stem cell growth factor project, primary screen (AID 1086); details: higher = more signal;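 further: score merges 667 nm fluorescence with signal-to-noise of each printed compound spot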
[10] = binders of probe aHhip on microarray, primary screen, stem cell growth factor project, biochemical, small-molecule microarray, fluorescence 635/667 (AID 1087); details: higher = more signal;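 further: score merges spot fluorescence at 667nm with spot signal to noise ratio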

Sequence of Pro-neuregulin-1, membrane-bound isoform (Homo sapiens) (Q02297 whole entry, looked up, the tested form may be a part, canonical isoform): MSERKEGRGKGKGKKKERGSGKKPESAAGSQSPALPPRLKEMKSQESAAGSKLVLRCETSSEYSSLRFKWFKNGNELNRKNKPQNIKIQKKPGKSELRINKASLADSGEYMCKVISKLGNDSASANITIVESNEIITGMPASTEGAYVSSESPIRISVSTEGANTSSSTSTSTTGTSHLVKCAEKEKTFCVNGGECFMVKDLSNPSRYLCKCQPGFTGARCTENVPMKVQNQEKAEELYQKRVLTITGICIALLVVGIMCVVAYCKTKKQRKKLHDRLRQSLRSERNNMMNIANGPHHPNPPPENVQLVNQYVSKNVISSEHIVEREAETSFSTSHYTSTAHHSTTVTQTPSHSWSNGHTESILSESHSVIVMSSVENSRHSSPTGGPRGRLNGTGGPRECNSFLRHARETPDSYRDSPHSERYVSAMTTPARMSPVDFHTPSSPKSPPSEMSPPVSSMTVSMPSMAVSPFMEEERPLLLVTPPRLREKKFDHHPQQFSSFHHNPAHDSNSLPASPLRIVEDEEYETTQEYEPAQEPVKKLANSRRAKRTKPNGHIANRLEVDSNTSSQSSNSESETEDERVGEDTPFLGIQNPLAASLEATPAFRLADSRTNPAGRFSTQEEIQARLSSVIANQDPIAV
Sequence of Neurogenic locus notch homolog protein 2 (Homo sapiens) (Q04721 whole entry, looked up, canonical isoform): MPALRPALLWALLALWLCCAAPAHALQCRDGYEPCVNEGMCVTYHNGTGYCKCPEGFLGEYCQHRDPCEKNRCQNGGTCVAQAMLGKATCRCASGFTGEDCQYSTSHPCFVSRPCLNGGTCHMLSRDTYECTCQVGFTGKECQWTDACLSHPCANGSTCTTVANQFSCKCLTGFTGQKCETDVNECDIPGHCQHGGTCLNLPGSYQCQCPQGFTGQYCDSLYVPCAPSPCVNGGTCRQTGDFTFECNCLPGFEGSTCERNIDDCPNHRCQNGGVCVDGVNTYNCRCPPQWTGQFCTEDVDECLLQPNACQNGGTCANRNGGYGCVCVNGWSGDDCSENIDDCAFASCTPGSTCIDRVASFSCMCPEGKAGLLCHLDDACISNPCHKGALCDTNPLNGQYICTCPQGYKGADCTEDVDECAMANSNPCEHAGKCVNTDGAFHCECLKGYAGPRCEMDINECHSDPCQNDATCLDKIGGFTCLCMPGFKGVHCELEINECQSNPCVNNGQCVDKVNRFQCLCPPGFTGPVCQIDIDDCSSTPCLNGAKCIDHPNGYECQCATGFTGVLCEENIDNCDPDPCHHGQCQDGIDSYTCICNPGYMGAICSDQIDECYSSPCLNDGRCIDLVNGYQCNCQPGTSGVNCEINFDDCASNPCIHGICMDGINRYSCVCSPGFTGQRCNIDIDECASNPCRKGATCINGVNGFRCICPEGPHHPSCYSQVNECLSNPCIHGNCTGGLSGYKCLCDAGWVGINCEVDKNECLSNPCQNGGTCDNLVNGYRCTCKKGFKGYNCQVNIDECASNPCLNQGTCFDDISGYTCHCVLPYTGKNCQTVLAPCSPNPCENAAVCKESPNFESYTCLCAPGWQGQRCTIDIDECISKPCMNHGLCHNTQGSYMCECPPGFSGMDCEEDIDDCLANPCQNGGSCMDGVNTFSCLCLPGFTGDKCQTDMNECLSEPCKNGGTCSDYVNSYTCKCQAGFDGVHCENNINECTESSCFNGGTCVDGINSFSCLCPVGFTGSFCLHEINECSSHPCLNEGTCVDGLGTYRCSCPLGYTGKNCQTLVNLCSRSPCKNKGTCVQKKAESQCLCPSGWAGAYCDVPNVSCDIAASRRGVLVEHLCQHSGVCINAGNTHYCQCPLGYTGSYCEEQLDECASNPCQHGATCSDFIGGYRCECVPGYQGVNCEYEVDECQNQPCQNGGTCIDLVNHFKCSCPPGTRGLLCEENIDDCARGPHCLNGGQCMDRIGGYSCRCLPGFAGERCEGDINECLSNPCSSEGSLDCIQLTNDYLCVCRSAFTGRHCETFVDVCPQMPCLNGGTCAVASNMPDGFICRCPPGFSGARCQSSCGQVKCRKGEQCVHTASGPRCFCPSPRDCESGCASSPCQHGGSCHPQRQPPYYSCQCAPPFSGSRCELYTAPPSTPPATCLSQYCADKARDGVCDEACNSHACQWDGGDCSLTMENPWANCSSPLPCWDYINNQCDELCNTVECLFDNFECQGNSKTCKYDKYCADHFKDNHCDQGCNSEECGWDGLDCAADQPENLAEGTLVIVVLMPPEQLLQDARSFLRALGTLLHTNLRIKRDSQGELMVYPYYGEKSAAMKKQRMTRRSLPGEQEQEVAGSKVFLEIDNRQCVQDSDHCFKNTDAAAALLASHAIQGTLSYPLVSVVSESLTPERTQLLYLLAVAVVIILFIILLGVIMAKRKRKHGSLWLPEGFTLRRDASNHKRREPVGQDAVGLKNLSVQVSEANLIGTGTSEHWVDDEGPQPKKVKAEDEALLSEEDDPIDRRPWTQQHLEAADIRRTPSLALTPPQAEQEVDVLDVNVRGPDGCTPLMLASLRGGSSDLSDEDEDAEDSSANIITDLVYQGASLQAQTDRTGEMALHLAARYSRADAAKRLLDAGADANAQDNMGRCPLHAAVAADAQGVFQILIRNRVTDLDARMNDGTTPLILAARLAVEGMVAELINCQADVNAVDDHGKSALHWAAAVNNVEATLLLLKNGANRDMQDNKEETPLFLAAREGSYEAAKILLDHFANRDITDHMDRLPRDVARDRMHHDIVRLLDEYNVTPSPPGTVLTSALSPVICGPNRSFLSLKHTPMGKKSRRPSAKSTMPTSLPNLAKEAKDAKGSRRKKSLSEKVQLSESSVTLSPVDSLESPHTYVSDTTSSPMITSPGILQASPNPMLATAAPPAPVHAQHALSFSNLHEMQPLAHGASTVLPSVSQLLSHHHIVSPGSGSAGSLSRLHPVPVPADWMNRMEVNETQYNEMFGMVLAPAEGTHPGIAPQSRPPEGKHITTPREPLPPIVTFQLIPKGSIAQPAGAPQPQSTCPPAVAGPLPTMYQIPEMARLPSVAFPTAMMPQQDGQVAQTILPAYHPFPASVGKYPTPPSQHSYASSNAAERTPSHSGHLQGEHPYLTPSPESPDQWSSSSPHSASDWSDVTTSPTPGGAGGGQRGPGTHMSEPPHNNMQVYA

| SMILES | composite z-score [1] | composite z-score [2] | composite z-score [3] | composite z-score [4] | composite z-score [5] | composite z-score [6] | composite z-score [7] | z-score [8] | composite z-score [9] | composite z-score [10] |
| --- | --- | --- | --- | --- | --- | --- | --- | --- | --- | --- |
| CC(=O)C[C@H](O)[C@@H](NC(=O)OC(C)(C)C)C(C)C | -0.475 | -0.627 | -0.129 | -0.328 | -0.453 | -0.759 | -0.996 | 0.178 (inactive) | -0.126 | -0.0668 |
| O=C(CS)NCCCCCNC(=O)[C@H]1C[C@H]2C(=O)N3CCC[C@H]3C(=O)N2[C@H]1c1cccc(OCCO)c1 | 0.32 | 1.52 | -0.0718 | 0.564 | -0.0686 | 0.665 | 1.35 | 0.556 (inactive) | 0.442 | 0.0274 |
| CC=CC1=C(CO)[C@H](O)[C@H]2O[C@H]2[C@H]1O | -0.659 | 0.253 | -0.027 | 0.166 | -0.0482 | -0.157 | 0.583 | -0.0975 (inactive) | -0.191 | 0.0881 |
| Cc1ccc(S(=O)(=O)N[C@@H]2COC(=O)[C@H](C)COC(=O)CC=C[C@H]2C)cc1 | -0.618 | 0.133 | -0.121 | 0.305 | -0.0058 | -0.0185 | -0.228 | -0.564 (inactive) | -0.0468 | 0.176 |
| CC(=O)OC[C@H]1O[C@@H](ON=C(C)CCN2CCc3nc(-c4ccccc4)c(-c4ccccc4)cc3C2)[C@H](OC(C)=O)[C@@H](OC(C)=O)[C@@H]1OC(C)=O | -0.209 | 0.217 | -0.213 | 0.958 | 1.11 | 0.817 | 0.992 | 0.66 (inactive) | 0.473 | 0.21 |
| COCCOC(=O)N1C(=O)[C@@]2(c3ccccc31)[C@H](C(N)=O)[C@H]1C(=O)O[C@H](c3ccccc3)[C@H](c3ccccc3)N1[C@@H]2c1ccccc1OCCO | 0.0407 | 1.67 | 0.147 | 0.937 | 0.899 | 1.42 | 1.11 | -0.732 (inactive) | 0.521 | 0.234 |
| O=C1[C@H]2[C@H]3[C@H](O)[C@H](O)CC(=NO[C@@H]4O[C@H](CO)[C@@H](O)[C@H](O)[C@H]4O)[C@@H]3CC[C@H]2C(=O)N1c1ccc(F)cc1F | -0.383 | 1.17 | -0.125 | 0.442 | 0.482 | -0.141 | 0.386 | 1.06 (inactive) | 0.0076 | 0.2 |
| CCc1cc2c(nc1CC)CCN(CCC(C)=NOC[C@@H](O)[C@H]1O[C@@H]3OC(C)(C)O[C@@H]3[C@H]1O)C2 | -0.436 | 0.273 | -0.148 | 0.0851 | 0.191 | 0.146 | 0.335 | 1.35 (inactive) | 0.0391 | -0.0088 |
| CCOC(=O)[C@H](Cc1ccccc1)NC(=O)CCC1CC(OC(=O)NCc2ccc3c(c2)OCO3)CC2(CCCC(COC(=O)NCc3ccccc3)O2)O1 (stereo not given in full) | -0.0824 | 0.204 | -0.0103 | 0.697 | 0.808 | 0.317 | 0.718 | 1.54 (inactive) | 0.393 | 0.0505 |
| CN(C)CCCNC(=O)[C@@H]1c2ccccc2C(=O)N(Cc2cc(F)cc(C(F)(F)F)c2)[C@H]1c1ccc(CO)cc1 | 1.11 | 1.01 | -0.0692 | -0.436 | 0.102 | 1.33 | 1.36 | -1.19 (inactive) | -0.186 | 0.316 |
| CCOC(=O)C[C@H]1[C@H](OC(=O)c2ccc(C(=O)c3ccccc3)cc2)[C@@H](NC(=O)c2ccc(-c3ccccc3)cc2)c2cc(OCCCO)ccc2N1C(=O)c1ccc2ccccc2n1 | -0.378 | 0.292 | -0.0685 | 0.773 | 0.643 | 0.5 | 0.927 | 0.0728 (inactive) | 0.465 | -0.193 |
| COCC1=C2[C@@H](CCc3ccccc3)OB(O)C[C@@H]2n2c(=O)n(-c3ccccc3)c(=O)n2C1 | -0.163 | -0.106 | -0.0695 | 0.882 | 0.112 | -0.391 | 0.751 | -3.23 (inactive) | -0.373 | -0.236 |
| CCOC(=O)C1=CCC(c2cc3ccccc3[nH]2)NC1 (stereo not given) | 1.31 | 0.758 | -0.0629 | -0.355 | 0.476 | 0.963 | 1.13 | 4.17 (inactive) | 0.77 | -0.156 |
